Measurements reported in PubChem BioAssay (NCATS).
Records with an inconclusive call do not appear. A call without a number means that no potency is given here. Active and inactive are the calls of the source. The call rests on the fitted dose curve; in most records, active means well fitted inhibition curve with a large enough effect; inconclusive means small, poorly fitted or top-dose-only effect; inactive means flat fitted curve, though single readings scatter.

Each compound was assayed against Aldehyde dehydrogenase, mitochondrial (Homo sapiens) (UniProt P05091) (assay: qHTS for Inhibitors of the Aldehyde Dehydrogenase Family (ALDH2) Primary screen (AID 2061308; further: nearly all actives have a fitted effect of over 55% in size)). Settings: ALDH2 enzyme inhibition qHTS, 1536-well; series mostly up to 56 µM.
Potency means the concentration at half of the fitted maximal effect.

Row | Structure (SMILES) | Potency
1 | Cc1cnc(-c2ccccc2C(F)(F)F)nc1NCc1ccc(-c2cccnc2)cc1 | inactive
2 | O=C1c2ccccc2C(=O)N1c1cccc2cccnc12 | inactive
3 | COc1ccc(C[C@H](C)NC[C@@H](O)c2ccc(O)c(NC=O)c2)cc1 | inactive
4 | CC1(C)OB(c2ccc(O)c3ncc(N4CCNCC4)cc23)OC1(C)C | inactive
5 | Cc1nnc(-c2cnn(C)c2N)n1CCCc1ccncc1 | inactive
6 | COc1ccc(C2Nc3ccccc3C(=O)N2Cc2ccccc2)cc1OCc1ccc(NC(C)=O)cc1 (stereo not given) | inactive
7 | O=C(O)c1cccc(-c2noc(-c3ccc(F)cc3)n2)c1 | inactive
8 | Cc1ccnc(NC(=S)N2CCN(c3cccc(C(F)(F)F)n3)CC2)c1 | inactive
9 | N#Cc1ccc(-c2nc3ccccc3s2)cc1 | inactive
10 | COc1ccc(C(=O)OC2C3C=COC(OC4OC(CO)C(O)C(O)C4O)C3C3(CO)OC23)cc1OC (stereo not given) | inactive
11 | COc1ccc(-c2nc(-c3cccc(C(=O)O)c3)no2)cc1 | inactive
12 | CC(C)(C)OC(=O)N1CCN(c2ccc(NCc3ncc(-c4ccc(C#N)cc4)o3)cc2)CC1 | 1.12 µM (active)
13 | CS(=O)(=O)c1cccc(-c2csc(N3CCC(C(N)=O)CC3)n2)c1 | inactive
14 | COc1ccccc1-c1nc(-c2cccc(C(=O)O)c2)no1 | inactive
15 | CC(C)(C)OC(=O)N1CCN(c2ccc(NCc3ccoc3-c3ccc(C#N)cc3)cc2)CC1 | inactive
16 | COc1ccc(-c2nc(-c3ccc(C(=O)O)cc3)no2)cc1 | inactive
17 | FC(F)(F)c1cc(Cl)cc(-c2ccc(CNc3nc(-c4ccccc4C(F)(F)F)nc4ccccc34)cc2)c1 | inactive
18 | Cc1ccsc1CN(C)c1ncnc2ccc(-c3ccc(C(=O)N(C)C)o3)cc12 | inactive
19 | Oc1c(CNc2ccccc2)cc(COCc2ccccc2)c2cccnc12 | inactive
20 | CC(C)(C)OC(=O)N1CCN(c2ccc(NCc3ccc4c(c3)OCO4)cc2)CC1 | inactive

Row | Structure (SMILES) | Potency
21 | Cc1ccc(S(=O)(=O)Nc2cccc3cccnc23)c([N+](=O)[O-])c1 | inactive
22 | Cc1ccc(C2Nc3cccc4cccc(c34)N2)cc1 | inactive
23 | CN1CCN(c2ccc(Nc3c4ccccc4nc4ccccc34)cc2)CC1 | inactive
24 | Cc1ccnc(NC(=S)N2CCC(c3cccc(C(F)(F)F)c3)CC2)c1 | inactive
25 | Cc1ccc(-c2ccc(CNc3nc(-c4ccccc4C(C)C)nc4ccsc34)cc2)cn1 | inactive
26 | Cn1cc(CCn2cnc(-c3cnn(C)c3)c2-c2ccc(C#N)cc2)cn1 | inactive
27 | Cc1ccc(-c2ccc(=O)n(CC(=O)NCc3ccccc3)n2)cc1 | inactive
28 | COc1ccc(OC)c(NC(=O)c2ccccc2OC(C)=O)c1 | inactive
29 | O=C(O)c1ccc(-c2noc(-c3ccccc3Cl)n2)cc1 | inactive
30 | CN1CCc2ccc3c4c2[C@]1(C)Cc1cccc(c1-4)OCO3 | inactive
31 | O=C1CCc2cc(S(=O)(=O)Nc3ccccc3-c3ccccc3)ccc2N1 | inactive
32 | Fc1cc(Nc2nc(-c3ccncc3)nc3ccccc23)ccc1OC(F)(F)F | inactive
33 | CCCn1c(-c2ccc(F)cc2)nc2c(N3CCN(CCn4ccnc4)CC3)nc(C)nc21 | inactive
34 | CC(CN1c2ccccc2Sc2ccc(S(=O)(=O)N(C)C)cc21)N(C)C (stereo not given) | inactive
35 | Oc1ccc(CNc2ccccc2C(F)(F)F)c2cccnc12 | inactive
36 | O=S(=O)(Nc1cccc2cccnc12)c1ccc2ccccc2c1 | inactive
37 | N#Cc1nc(NCC(F)F)c2ncn(-c3cccc(Cl)c3)c2n1 | inactive
38 | Cc1ccc(-c2ccc(=O)n(CC(=O)NCCc3ccncc3)n2)cc1 | inactive
39 | OC/C=C/c1ccc(O[C@@H]2O[C@H](CO)[C@@H](O)[C@H](O)[C@H]2O)cc1 | inactive
40 | Oc1cc(Nc2ccc(N3CCCCC3)cc2)cc2cccnc12 | inactive
